Shown are actives, neighbours in structure and some others; about 2.4% of the full set was active somewhere.
aSyn rescue = rescues yeast growth from alpha-synuclein toxicity | Yeast expressing alpha-synuclein, growth rescue, BacTiter-Glo, 24 h | Potency, µM (series often up to 46.1 µM), for the others: at the highest dose growth rescue (activation), usual class: activators | hit rate 0.14% among 370,000; note: % of control where 0% means no effect; nearly all actives have a fitted effect of over 65% in size
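Rescue of yeast growth: cells expressing toxic alpha-synuclein, induced in galactose at OD600 0.02, incubated with compound 24 h at 30 C. ATP luminescence quantified growth; inhibitors of toxicity appear as activators.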
FUS suppressor = suppressors of FUS proteinopathy in yeast; hit rate 0.24% among 390,000; S. cerevisiae FUS-expressing, growth rescue, OD600, 24 h; Potency, µM (top dose mostly 76.6 µM), hits mostly activators;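 note: plate controls were DMSO vehicle for no effect and reference control for full effect; nearly all actives have a fitted effect of over 55% in size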
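Read-out: OD at 600 nm after 24hr at 30C, reporting rescue of FUS-induced yeast toxicity. Cells at OD 0.005 in galactose (2%) minimal medium; compounds tested in a dilution series; CP55940 titration from 92uM final as control.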
Mito fusion yeast = inhibitors of mitochondrial division or activators of mitochondrial fusion. S. cerevisiae fusion-defective mutant growth rescue, CellTiterGlo 48 h. Potency, µM (doses to about 46.1 µM), without a hit: at the highest dose growth rescue (activation), usual class: activators. AID 485298. hit rate 0.23% among 320,000; note: % of control where 0% means no effect; nearly all actives have a fitted effect of over 45% in size
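Yeast fusion mutant, YPEG (non-fermentable carbon), compound, 48 h at 37C non-permissive; CellTiterGlo added, 10 min RT, luminescence read. Rescued growth = division inhibition.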
A-T KAP1 phos = potential ataxia-telangiectasia treatment; F2112 A-T fibroblasts, KAP-1 phosphorylation AlphaLISA; neocarzinostatin DNA damage 30 min before lysis; AID 485349; Potency, µM (top dose mostly 57.5 µM), for inactives: at the highest dose activation, most hits filed as activators; hit rate 0.19% among 320,000; note: % of control where 0% means no effect; nearly all actives have a fitted effect of over 45% in size
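ATM-like activity read as KAP-1 phosphorylation via AlphaLISA donor/acceptor antibody pairs after lysis and 6 hr at 25C. Cells were ATM-null patient fibroblasts (F2112, hTERT), dosed 60 min, then exposed to the DSB inducer NCS for 30 min.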
TDP43 rescue = rescues yeast growth from TDP-43 toxicity; AID 652104; Potency, µM (top dose mostly 46.1 µM), for the others: top-dose growth rescue (activation), usual class: activators; TDP-43 expressing yeast growth rescue, BacTiter-Glo, 24 h; hit rate 1.8% among 410,000; note: % of control where 0% means no effect; nearly all actives have a fitted effect of over 50% in size
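In this qHTS, compounds that restore growth of yeast expressing TDP-43 appear as activators. Cells (OD600=0.02, galactose medium, raffinose-pregrown) are incubated with compound 24 hr at 30 deg C and growth is quantified by BacTiter-Glo.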
Abeta yeast res = restores growth of yeast expressing A-beta42 peptide | yeast expressing A-beta42, growth rescue, OD600, 48 h; response scale: 0% DMSO, 100% iron-clioquinol control | Potency, µM (highest dose often 46.1 µM), hits mostly activators | hit rate 0.063% among 410,000 | AID 1347071; note: nearly all actives have a fitted effect of over 55% in size
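Growth rescue measured by 600 nm absorbance after 48 h yeast culture at 30 C with compound. Values normalized between DMSO and an equimolar ferric chloride plus clioquinol control.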
Active calls of the source: *; i = inactive; ? = inconclusive; . = no result shown. Calls come from the whole dose curve; as a rule, active = well fitted curve in the direction sought with a large enough effect; inconclusive = small, poorly fitted or top-dose-only effect, or another doubt; inactive = no such curve, though single readings can be large; an effect the other way counts as inactive or inconclusive. Potency is the fitted concentration of half-maximal effect.

SMILES | aSyn rescue | FUS suppressor | Mito fusion yeast | A-T KAP1 phos | TDP43 rescue | Abeta yeast res
CCOC(=O)c1nnsc1-c1ccc(-c2snnc2C(=O)OCC)cc1 | -2% | i | 23% | -10% | 0% | i
COc1ccc(NC(=O)c2c(NC(=O)COc3ccc(Cl)cc3)sc3c2CCCCC3)cc1 | . | i | . | . | 8.9µM* | i
COCCCNC(=O)C[C@H]1C[C@@]2(C(=O)OC)C(=C[C@H](C3CCCC3)O[C@@H]2C)N(CCC2=CCCCC2)C1=O | . | i | . | . | . | .
NC(=O)CSc1nc2ccccc2n1Cc1ccccc1F | ? | i | -3% | 3% | 23% | i
Cc1ccc(Cl)cc1-c1cc(C(=O)NCc2ccco2)[nH]n1 | 4% | i | . | . | 14µM* | i
CN(Cc1ccccc1)C(=O)CSc1c2c(nc3ccc(Cl)cc13)CCCC2 | . | ? | . | . | 20µM* | i
COc1ccc(N2CCN(CC(O)COc3ccc(C(C)(C)C)cc3)CC2)cc1 (stereo not drawn) | . | i | . | . | 13µM* | i
CCc1ccc2nc(N3CCN(C(=O)c4ccccc4)CC3)sc2c1 | . | i | . | . | 11µM* | i
COc1cc(NC(=O)C2CCCN(S(=O)(=O)c3ccc4c(c3)oc(=O)n4C)C2)c(C(=O)O)cc1OC (stereo not drawn) | . | i | . | . | 5% | i
CCN(c1cccc(C)c1)c1ncnc2c1cnn2-c1cccc(Cl)c1 | . | i | . | . | 0% | i
CCS(=O)(=O)N1CC(=O)N(c2cc(C)cc(C)c2)C(C)(C(=O)NC2CCCCC2)C1 (stereo not drawn) | . | i | . | . | 11% | i
COCCCNc1cc(C)nc2ccccc12 | 0% | i | 1% | 1% | 3% | i
Cc1nc2ccc(NC(=O)Cc3ccc4c(c3)OCCO4)cc2s1 | -49% | . | -27% | 3% | 3.5µM* | i
Cc1ccc(S(=O)(=O)Nc2cccc3c2O[C@H](CN(C)Cc2ccc(-c4ccccc4)cc2)[C@@H](C)CN([C@H](C)CO)C3=O)cc1 | 4% | ? | . | 1% | 27% | i
Cc1cc(C(=O)N2CCCC(C(=O)c3ccc(Cl)cc3C)C2)no1 (stereo not drawn) | 8% | i | 7% | 4% | -17% | i
Cc1ccnc(NC(=O)c2ccc([N+](=O)[O-])s2)c1 | 5% | i | -11% | -2% | 8.9µM* | i
S=C(Nc1ccccc1)Nc1nccs1 | -25% | i | ? | 5% | 13µM* | ?
CCn1c(/C=C2/C(=O)N(C)c3ccccc32)nc2ccccc2c1=O | 19% | i | 0% | 12% | 14µM* | i
O=C(CSc1cn(CCNC(=O)c2c(F)cccc2F)c2ccccc12)Nc1ccc2c(c1)OCCO2 | . | i | . | . | 12% | i
Fc1ccc(/C=N/n2c(C3CCCCC3)n[nH]c2=S)cc1 | -11% | i | -3% | 4% | ? | 13µM*
O=C(COc1ccc(Cl)cc1)NCc1ccc(F)cc1 | 3% | i | -1% | 4% | 11µM* | i
COc1ccccc1CNC(=O)c1sc2nc3n(c(=O)c2c1C)CCC3 | . | i | . | . | 24% | i
COc1cc(C(=O)Nc2nc(-c3cccs3)cs2)cc(OC)c1OC | -10% | i | 14µM* | -7% | -3% | i
CCCCOC(=O)Nc1cccc(C(C)=O)c1 | 0% | i | -8% | -1% | 11µM* | i
CCCCn1c(N)c(N(CC(C)C)C(=O)c2ccc(Cl)c(S(=O)(=O)N3CCCC3)c2)c(=O)[nH]c1=O | -16% | 32µM* | -5% | 0% | -9% | i
SMILES | aSyn rescue | FUS suppressor | Mito fusion yeast | A-T KAP1 phos | TDP43 rescue | Abeta yeast res
COc1ccccc1NCC(O)COc1ccc(C(C)(C)C)cc1 (stereo not drawn) | ? | ? | -1% | -2% | -27% | i
O=C(Nc1ccccc1)OCCc1ccccc1 | -20% | i | . | . | 35µM* | i
O=C(CSc1nnc(SCc2cccc3ccccc23)s1)c1ccc(F)cc1 | . | i | . | . | . | .
Cc1ccc(-c2nc(C(=O)Nc3cccc(C#N)c3)c3n2CCCCC3)cc1 | 0% | i | . | . | 1% | i
CCCC/C=C1/[C@H](CC)N(C)C2=N[C@@H](c3ccccc3)CC(=O)N21 | . | i | . | . | . | .
COc1ccc(C2CC(c3cccs3)=NN2c2ccc(C=O)cc2)cc1 (stereo not drawn) | 0% | . | 22µM* | 25µM* | 6% | i
Cn1c(SCc2c(Cl)cccc2Cl)nnc1-c1cccs1 | 12% | i | 3% | 11% | 18µM* | i
CCCC(=O)OC12CCCN(C1)/C(=C/c1cccc(OC)c1)C2 (stereo not drawn) | . | i | . | . | . | .
COc1cc(NS(=O)(=O)c2ccc(NC(=O)c3cccc(F)c3)cc2)nc(OC)n1 | . | i | . | . | -8% | i
CCC1CCc2sc(C(=O)N(C)CC(=O)Nc3ccc(N4CCOCC4)cc3)cc2C1 (stereo not drawn) | 6% | i | 16% | 15% | 8.9µM* | i
COc1ccc(OC)c(NC(=O)CC2SC(=Nc3ccccc3)N(CCc3ccccn3)C2=O)c1 (stereo not drawn) | 8% | 35µM* | 1% | 3% | 2% | i
Cc1ccc(-c2cc(-c3nnc(SCC(=O)Nc4cccc5ccccc45)n3N)[nH]n2)cc1 | . | i | . | . | . | .
CCc1cccc(NC(=O)c2cnn(-c3ccccc3)c2C)c1 | -18% | i | -14% | 3% | 0% | i
Cc1ccc(N(Cc2cccs2)C(=O)Nc2cccc(Cl)c2)cc1 | . | i | . | . | 6% | i
Cc1cc(C(=O)Cn2nc(C(=O)O)c3ccccc3c2=O)c(C)n1-c1ccc(OC(F)F)cc1 | 0% | ? | 8% | 2% | 30% | i
COc1ccc(-n2ccnc2SCC(=O)Nc2cccc(OC)c2)cc1 | . | i | . | . | ? | i
CCc1ccccc1NC(=O)Cn1c(=O)n(CCCS(=O)(=O)C2CCCCC2)c(=O)c2ccccc21 | . | i | . | . | -1% | i
Cc1cc(C)n2nc(-c3cnn(C)c3C(F)(F)F)cc2n1 | 3% | i | 1% | 1% | 13µM* | i
CCSc1nnc2n1C(C)(C)Cc1ccccc1-2 | ? | i | -1% | -1% | ? | i
Cc1[nH]n(-c2ccccc2)c(=O)c1/C=N/N1C(=O)c2ccc3c4c(ccc(c24)C1=O)CC3 | 25µM* | i | -9% | -7% | 5µM* | 8.9µM*
O=C1CCC[C@H]2Cc3nc4cc5c(cc4cc3C[C@]23CCCN13)OCO5 | . | i | . | . | . | .
Cc1ccc(S(=O)(=O)N2CCN(Cc3nc4ccc(C)cc4o3)CC2)cc1 | . | i | . | . | -15% | i
COc1ccc(CC(=O)NCCc2csc(-c3ccc(C(F)(F)F)cc3)n2)cc1 | -4% | i | . | . | 11% | i
COc1ccccc1N1CCN(C(=O)c2cc3c(s2)CCCCC3)CC1 | 2% | i | 10% | 6% | 22µM* | i

Screens deposited in PubChem by National Center for Advancing Translational Sciences (NCATS).
